Compound activity as filed in PubChem BioAssay.
Cruzain inh noDet = blocks cruzain activity in detergent-free assay; P25779; purified cruzain, Z-FR-AMC fluorescence, no detergent; Potency, µM, actives largely listed as inhibitors; 200,000 compounds, 2.3% hits; further: nearly all actives have a fitted effect of over 40% in size
Target sequence (P25779 123-467 limits assumed): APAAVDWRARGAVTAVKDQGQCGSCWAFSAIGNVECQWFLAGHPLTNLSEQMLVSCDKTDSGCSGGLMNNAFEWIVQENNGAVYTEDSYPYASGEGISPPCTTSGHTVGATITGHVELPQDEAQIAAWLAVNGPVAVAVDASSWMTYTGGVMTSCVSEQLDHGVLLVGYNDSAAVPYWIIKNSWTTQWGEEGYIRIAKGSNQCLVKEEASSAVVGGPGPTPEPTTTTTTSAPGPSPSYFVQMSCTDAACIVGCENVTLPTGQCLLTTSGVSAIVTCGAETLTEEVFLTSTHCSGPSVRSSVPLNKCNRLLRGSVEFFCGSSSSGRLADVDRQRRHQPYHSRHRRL
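Purified cruzain at 1.5 nM, pre-incubated 15 min with compound at room temperature in 100 mM sodium acetate pH 5.5, 5 mM DTT, 0.00005% Triton X-100. Reaction started with 2 uM Z-FR-AMC; AMC fluorescence increase over 60 s gives rate.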
NS1 function inh = inhibitors of influenza NS1 protein function. Potency, µM (top dose mostly 46.1 µM). 270,000 compounds, 0.4% hits; calls by dose curve; further: actives are rising curves; nearly all actives have a fitted effect of over 50% in size
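In this qHTS, NS1 from influenza A is expressed in budding yeast, where it slows growth. Cells are switched from glucose to 2% galactose medium (pH 6.0, -URA), treated with compound, and growth recovery is read at OD600.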
Cruzain inh Det = blocks cruzain activity in presence of Triton detergent; P25779; Potency, µM, most hits filed as inhibitors; purified cruzain, Z-FR-AMC fluorescence, 0.01% Triton; 200,000 compounds, 0.43% hits; AID 1478; further: nearly all actives have a fitted effect of over 40% in size
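Cysteine protease activity tested under reducing, mildly acidic conditions (100 mM sodium acetate pH 5.5, 5 mM DTT) plus 0.01% Triton X-100. Cruzain 1.5 nM; substrate Z-FR-AMC 2 uM; 15 min compound preincubation at room temperature.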
Numbers stand for hits; - = inactive; ? = inconclusive; . = no result given. Shown is part of a subset that was picked to be rich in hits. Unless noted, the call rests on the fitted dose curve; in most records, active means well fitted curve in the direction sought with a large enough effect; inconclusive means small, poorly fitted or top-dose-only effect, or another doubt; inactive means no such curve, though single readings can be large; an effect the other way counts as inactive or inconclusive.

SMILES | Cruzain inh noDet | NS1 function inh | Cruzain inh Det
COc1ccc(C(=O)N/N=C/c2ccc(OC)c(COc3ccccc3)c2)cc1 | . | - | .
COc1ccc(-c2nnc(SCC(=O)NC(=O)NCc3ccco3)o2)cc1 | - | - | -
Cc1ccc(S(=O)(=O)Nc2cc3c(C(=O)OCc4ccccc4)c(C)oc3c3ccccc23)c(C)c1 | 5.01µM | . | -
COC(=O)c1ccc(C23CC4(C2)[C@H](CN(Cc2ccc(-c5ccccc5)cc2)[C@@H]4c2ccccc2)C3c2ccccc2)cc1 (stereo partly specified) | 7.94µM | - | -
Cc1ccc(CNc2ccc3c(c2)OCO3)cc1 | 25µM | 2.8µM | -
O=[N+]([O-])c1cccc2ccccc12 | - | . | -
CN1CCN(NC(=O)C23CC4CC(CC(C4)C2)C3)CC1 | - | - | -
CC(=O)NCCC(=O)Nc1sc2c(c1-c1nc3ccccc3[nH]1)CCCC2 | - | - | -
Cc1nnc(N/N=C/c2cccc(C(F)(F)F)c2)n1N | . | - | .
c1ccc2c(c1)nc(N1CCOCC1)c1nnnn12 | - | - | -
N#Cc1c(NC(=S)NC(=O)c2ccccc2)sc2c1CCC2 | - | - | -
O=c1[nH]c(/C(Cl)=C/c2c(F)cccc2Cl)nc2cc(Cl)ccc12 | ? | - | -
CC1(c2ccc(Cl)cc2)CC(C)(C)N(C(=O)c2ccccc2)c2ccccc21 (stereo unspecified) | ? | . | -
O=C(Cn1nc(C(F)F)cc1C(F)F)N/N=C/c1ccc2c(c1)OCO2 | - | - | -
Cc1ccc(NC(=O)c2ccc(OC(=O)c3ccco3)cc2)cc1 | - | - | -
O=S(=O)(c1ccccc1)N1CCC2(CCCN(c3ccccc3)C2)CC1 | - | . | -
CC(=O)Nc1ccc(S(=O)(=O)NNC(=O)c2cc3c4ccccc4n(C)c3s2)cc1 | - | - | 22.4µM
O=C(Nc1ccc2c(c1)OCO2)c1noc2c1CCCC2 | . | - | .
COc1ccc(OC)c(NC(=O)c2ccc3c(c2)c(C)c(C)n3Cc2ccc(F)cc2)c1 | 5µM | . | -
O=C(CSc1nc2ccccc2s1)N1CCCCC1 | - | - | -
Cn1nc(C(=O)NCCc2ccc(Cl)cc2)c2c1-c1ccccc1S(=O)(=O)C2 | . | - | .
CN(CCC#N)C(=O)c1cc2c(s1)-c1ccccc1SC2 | . | - | .
COc1ccc(-n2c(=O)cc(N3CCN(c4ccccc4F)CC3)[nH]c2=O)cc1 | - | - | -
CN(C)c1ccc(Nc2nc3ccccc3n3nnnc23)cc1 | 16µM | . | -
Oc1c(Br)cc2oc3c(c2c1CNCc1ccccc1)CCCC3 | 31.6µM | - | -
SMILES | Cruzain inh noDet | NS1 function inh | Cruzain inh Det
OCCNc1nc(Nc2ccccc2)nc2ccccc12 | 16µM | - | ?
CNC(=S)N/N=C/c1cc(Br)c(OCc2ccncc2)c(OC)c1 | . | - | .
CNc1oc(-c2ccccc2Cl)nc1P(=O)(c1ccccc1)c1ccccc1 | ? | - | -
CCc1ccc(S(=O)(=O)/N=C2\C=C(Nc3ccc(O)cc3)C(=O)c3ccccc32)cc1 | . | - | .
COc1ccc(-c2noc(CSc3nc(N)cc(=O)[nH]3)n2)cc1OC | - | . | -
COC(=O)c1sc(-c2ccccc2)cc1NC(=O)Nc1ccccc1Cl | 10µM | . | -
O=C(CNC(=O)/C(=C\c1ccc(Br)cc1)NC(=O)c1ccccc1)OCc1ccccc1 | ? | - | 10µM
Cc1cccc(N(C)Cc2nnc(-c3cccc(Br)c3)o2)c1 | . | - | .
COc1ccc(C(=O)N2CCC(C(=O)O)CC2)cc1 | - | - | -
O=C(CCN1C(=O)/C(=C\C=C\c2ccccc2)SC1=S)Nc1ccc(C(=O)O)cc1 | . | - | .
COC(=O)c1ccc(-c2csc(NC(=O)c3ccc(S(=O)(=O)N4CCc5ccccc5C4)cc3)n2)cc1 | 6.31µM | - | -
Cc1ccc(NC(=O)CSc2nc(-c3ccc(F)cc3)cc(C(F)(F)F)c2C#N)cc1 | - | . | -
COc1cccc(C(C)NC(=O)Nc2cc(Cl)ccc2OC)c1 (stereo unspecified) | . | - | .
Oc1c(C=C2N=c3ccccc3=N2)sc(=S)n1C1CCCC1 | 20µM | - | -
CN[C@]1(C)[C@H]2CC[C@@H](C2)C1(C)C | - | . | -
COCCCNC(=O)Nc1cc(C(=O)NCc2ccc(OC)cc2)ccc1N1CCCC1 | - | . | -
CCOc1cc(CNc2ccccc2)cc(Br)c1OCc1ccccc1F | - | - | -
CCSc1ccccc1C(=O)Nc1ccc(-c2nc3ccccc3s2)c(O)c1 | 7.9µM | . | -
COc1cc([N+](=O)[O-])ccc1NC(=O)N1CCC2(CC1)Nc1cc(F)ccc1-n1cccc12 | 25µM | . | -
CC(C)Oc1ccc(C(=O)NCC(c2ccc(N(C)C)cc2)N2CCc3ccccc32)cc1 (stereo unspecified) | ? | . | -
CCCCCCc1cc2cc(S(=O)(=O)c3ccc(F)c(Cl)c3)c(=O)oc2cc1O | 20µM | - | -
O=[N+]([O-])c1ccc(O)c(C2=NNC(c3ccccc3F)C2)c1 (stereo unspecified) | . | - | .
CCOC(=O)c1cc(-c2ccccc2)sc1NC(=O)C(C)N1C(=O)NC(C)(c2ccc(Cl)cc2)C1=O (stereo unspecified) | 4µM | - | -
Cc1c(C(=O)O)sc2ncnc(N3CCCCC3C)c12 (stereo unspecified) | - | - | -
CCOc1ccc(NC(=O)c2ccc3c(c2)c(C)c(C)n3Cc2ccc(F)cc2)cc1 | 25µM | . | -
SMILES | Cruzain inh noDet | NS1 function inh | Cruzain inh Det
Cc1cc(C)cc(NC(=O)c2cc3c(=O)n(Cc4ccco4)ccc3nc2C)c1 | - | . | -
COc1cccc(/C=C(\C#N)c2nc3ccc(C)cc3[nH]2)c1 | ? | . | -
CNc1oc(-c2ccc(C)cc2)nc1P(=O)(c1ccccc1)c1ccccc1 | - | - | 11µM
O=C(O)CCC(=O)NNC(=O)CCCOc1ccc(Cl)cc1Cl | - | - | -
CNP(=S)(NC)OCCOc1ccc(OC)cc1 | - | - | -
COCCNc1oc(-c2ccc(F)cc2)nc1C#N | - | - | -
COc1ccc(OC)c(N(CC(=O)NCCSC2CCCCC2)S(=O)(=O)c2ccccc2)c1 | . | - | .
COc1ccc(-c2cn(/N=C/c3ccc(Cl)cc3Cl)c(N)n2)cc1 | 7.94µM | - | -
CCOc1cccc(CC(=O)NCc2ccc3c(c2)CCN3C(C)=O)c1OCC | - | . | -
CC(C)c1ccccc1-n1c(SCC(=O)c2ccc3c(c2)NC(=O)CO3)nc2ccccc2c1=O | . | - | .
O=C(Nc1cccc(Cl)c1)Nc1nnc(CSCCOc2ccc(Cl)cc2)s1 | ? | - | -
O=C(Nc1cccc(Cl)c1)Nc1ccc(Cl)cn1 | 25µM | - | -
CN(CCN1CCOCC1)C(=O)CC1C(=O)NCCN1Cc1ccccc1C(F)(F)F (stereo unspecified) | . | - | .
CCC(C)c1ccccc1NC(=O)COC(=O)c1ccc(N2CCCC2)c([N+](=O)[O-])c1 (stereo unspecified) | - | - | -
Cc1ccccc1Cc1c(C)nc2c(C(=O)NCc3ccc4c(c3)OCO4)cnn2c1C | - | - | -
O=S(=O)(NCCCN1CCOCC1)c1ccc(Cl)s1 | . | - | .
Cc1ccc(NC(=O)CSc2nc3ccc(NC(=O)COc4ccc(C)cc4)cc3s2)cc1 | ? | . | -
C=CCn1c(SCC(=O)Nc2nccs2)nnc1-c1cc2cccc(OC)c2o1 | 25µM | - | -
COc1ccc2c(=O)c3c(=O)n(Cc4ccco4)c(C(C)C)nc3oc2c1 | 32µM | - | ?
CCOCCc1nnc(NC(=O)CS(=O)(=O)Cc2ccccc2)s1 | . | - | .
CC(C)c1ccc(N2C(=O)CC(Sc3ncn[nH]3)C2=O)cc1 (stereo unspecified) | 4µM | - | -
CCOC(=O)c1ccc(NC(=O)CCC(=O)N2Cc3ccccc3Oc3ncccc32)cc1 | - | . | -
